Source: PubChem BioAssay AID2284344 (EPA ToxCast)
Results filed as inconclusive are left out. Active and inactive are the calls of the source. The calls were made as follows: active = hit-call score of the fitted dose curve at least 0.9, where 1 is the maximum; inconclusive = response in the unintended direction; inactive = score below 0.9.

system: frog Peroxisome Proliferator-activated Receptor-alpha (PPARa), gene 398843; assay: ATG_frPPARa_EcoTox2: Attagene TRANS-FACTORIAL EcoTox-2 HepG2 Assay for frog Peroxisome Proliferator-activated Receptor-alpha (PPARa)
Protocol: ATG_EcoTox2 is a cell-based, multiplexed assay created by modifying the existing Attagene TRANS-FACTORIAL system to include a panel of nuclear receptors from some or all the following species: human (Homo sapiens), african clawed frog (Xenopus laevis), rainbow trout (Oncorhynchus mykiss), japanese medaka (Oryzias latipes), and zebrafish (Danio rerio). The ECOTOX2-FACTORIAL format uses HepG2, a human liver cell line, with measurements taken at 24 hours after chemical dosing in a 24-well plate. ATG_frPPARa_EcoTox2 is one of 29 assay components calculated in the ATG_EcoTox2 assay. It is designed to make measurements of mRNA induction, a form of inducible reporter, as detected with fluorescence intensity signals by Reverse transcription polymerase chain reaction (RT-PCR) and Capillary electrophoresis technology.The assay endpoint ATG_frPPARa_EcoTox2 was analyzed in the positive analysis fitting direction relative to DMSO as the negative control and baseline of activity. Using a type of inducible reporter, measures of mRNA for gain-of-signal activity can be used to understand the reporter gene at the transcription factor-level as they relate to the gene PPARa. Furthermore, this assay endpoint can be referred to as a primary readout, because this assay has produced multiple assay endpoints where this one serves a reporter gene function. To generalize the intended target to other relatable targets, this assay endpoint is annotated to the nuclear receptor intended target family, where the subfamily is non-steroidal.
Human liver HepG2 cells are transiently transfected with multiple reporter transcription units (MRTUs) in 6-well plates using FuGene 6 reagent (Roche; 3 ml FuGene/1 mg DNA). The MRTU constructs are regulated by a cis-regulating element (promoter). Each RTU expresses a GAL4-UAS that regulates the transcription of a nearby target reporter gene sequence. A major difference between the CIS and TRANS system is that in CIS activities of endogenous TFs are measured, whereas the TRANS assay evaluates changes in activities of exogenous, chimeric NR-Gal4 proteins. […] At the end of 24 hour incubation, total RNA was isolated using TriZol reagent (Invitrogen). The isolated RNA is then reverse-transcribed using oligo(dT) primer and Mo-MLV reverse transcriptase (Invitrogen) with DNAse I (Ambion) treatment for 30 min. The one-tenth of the produced cDNA was amplified by PCR using Taq DNA polymerase (Invitrogen) and two reporter sequence-specific primers. […] The fragments were purified using Qiaquick PCR columns (Qiagen), analyzed on an ABI 3130xL genetic analyzer (Applied Biosystems) with peak positions identified by using a set of X-rhodamine (ROX)-labeled MapMarker1000 molecular weight standards (BioVentures). […]

| Structure (SMILES) | outcome | AC50 |
| --- | --- | --- |
| [Cl][Sn]([c]1ccccc1)([c]1ccccc1)[c]1ccccc1 | inactive |  |
| O=C(O)C(F)(F)C(F)(F)C(F)(F)C(F)(F)C(F)(F)C(F)(F)C(F)(F)F |  | 75 µM (active) |
| O=P(Oc1ccccc1)(Oc1ccccc1)Oc1ccccc1 | inactive |  |
| O=S(=O)(O)C(F)(F)C(F)(F)C(F)(F)C(F)(F)C(F)(F)C(F)(F)F | inactive |  |
